{"source": "the supplement of paper PMC7057948", "about": "“A genome-wide approach for identification and characterisation of metabolite-inducible systems” (Nature Communications, 2020);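 also: RFP excited at 585 nm with emission read at 620 nm, culture medium blanks subtracted from fluorescence and absorbance prior to normalisation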"}
{"system": "HpdA/P_H16_RS24175 L-tyrosine biosensor (pEH158)", "experiment": "relative induction of RFP reporter vs primary effector (background-corrected); higher = stronger activation of the biosensor", "conditions": "inducer concentration 5 mM; 6 h; Cupriavidus necator H16; minimal medium + 0.4% gluconate", "description": "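C. necator H16 strains, each carrying one of 21 transcription factor/inducible promoter–mRFP biosensor plasmids, were grown in minimal medium in 96-well plates (robotic platform). Each was exposed to 46 structurally or metabolically related compounds at 5 mM at 30 °C. OD-normalised RFP fluorescence was read 6 h later and expressed as relative induction (%) = 100 × (FL compound − FL uninduced)/(FL primary inducer − FL uninduced); mean of n=4.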", "units": {"relative induction of RFP reporter": "%"}}
{"smiles": "NCCS(=O)(=O)O", "note": "[taurine]", "relative induction of RFP reporter": -0.19}
{"smiles": "O=C(O)/C=C\\C=C/C(=O)O", "note": "[cis,cis-muconate]", "relative induction of RFP reporter": 0.00769}
{"smiles": "C[C@@H](O)C(=O)O", "note": "[D-lactate]", "relative induction of RFP reporter": -0.202}
{"smiles": "Oc1ccccc1O", "note": "[catechol]", "relative induction of RFP reporter": 0.0942}
